Compound activity from PubChem BioAssay.
Rows were chosen to be rich in hits. Some 4.1% of all compounds tested hit in one or more screens of this group.
Mac1 fbg enh: enhancers of human CD11b/CD18 binding to fibrinogen; K562 CD11b/CD18 adhesion to fibrinogen, ATPlite luminescence; activation, % at 10 µM; 93,000 compounds, 0.07% hits; AID 1499;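 active = 10 µM primary screen giving 50% or more activity, confirmed by 40% or more on retest at that dose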
Target sequence (P05107 whole entry, looked up, other chains not shown): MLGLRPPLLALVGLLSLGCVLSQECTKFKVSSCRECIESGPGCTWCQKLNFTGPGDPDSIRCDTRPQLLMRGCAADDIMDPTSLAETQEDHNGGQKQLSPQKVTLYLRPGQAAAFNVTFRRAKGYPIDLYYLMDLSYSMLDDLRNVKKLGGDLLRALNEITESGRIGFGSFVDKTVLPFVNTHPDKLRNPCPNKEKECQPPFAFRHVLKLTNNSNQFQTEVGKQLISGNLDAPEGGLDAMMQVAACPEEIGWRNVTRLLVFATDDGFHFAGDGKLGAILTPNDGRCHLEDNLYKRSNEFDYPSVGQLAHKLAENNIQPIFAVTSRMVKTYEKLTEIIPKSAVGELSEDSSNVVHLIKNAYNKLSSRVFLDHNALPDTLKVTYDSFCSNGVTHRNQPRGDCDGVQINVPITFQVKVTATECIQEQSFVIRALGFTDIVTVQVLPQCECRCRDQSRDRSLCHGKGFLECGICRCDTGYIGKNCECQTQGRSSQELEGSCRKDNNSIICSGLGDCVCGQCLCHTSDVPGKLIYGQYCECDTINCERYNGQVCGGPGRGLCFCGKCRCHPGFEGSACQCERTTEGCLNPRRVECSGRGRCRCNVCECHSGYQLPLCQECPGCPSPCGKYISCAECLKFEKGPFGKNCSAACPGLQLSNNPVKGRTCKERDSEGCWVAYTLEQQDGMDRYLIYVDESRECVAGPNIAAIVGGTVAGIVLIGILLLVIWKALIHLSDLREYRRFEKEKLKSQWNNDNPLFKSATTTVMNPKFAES
CD11b adhes inh: inhibitors of human CD11b/CD18 binding to fibrinogen | K562 CD11b/CD18 adhesion to fibrinogen, ATPlite luminescence; Mn2+ added to activate the integrin | 93,000 compounds, 0.54% hits | inhibition, % at 10 µM | P05107+P11215 | AID 1497;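 active = primary inhibition of 50% or more at 10 µM, then 40% or more on retest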
Cav3 T inh: blocks human Cav3.2 T-type calcium channel; O95180; Cav3.2-expressing cells, Fluo-4 calcium fluorescence FDSS; hits give low values; B-score at 10 µM; 100,000 compounds, 4% hits; AID 449739;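 active = single-dose well whose peak fluorescence ratio is a statistical outlier from its plate by either plate-standardised score or position-corrected B-score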
MRP reversal: MRP-mediated drug resistance reversal. 85,000 compounds, 0.04% hits. differential viability (reversal), % at 10 µM. AID 602. H69AR cells + 2 uM doxorubicin, CellTiter-Glo, 72 h;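 active = viability drop by adding the cancer drug above about 55%, with treated viability meeting a 40% cutoff, limit read from the data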;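 also: larger differential means the compound sensitizes cells more to doxorubicin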
MRP-1 activ: MRP-1 activation; H69AR cells + doxorubicin, viability rescue, CellTiter-Glo; viability increase, % at 10 µM; 140,000 compounds, 0.61% hits; AID 799;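 active = viability gain under doxorubicin at or above a set limit, the compound median plus 3 SD, cut at about 4.7% in these data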;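 also: MRP-1 overexpressing cells given doxorubicin 25 µM after compound pretreatment; 18-22 h compound pretreatment then 72 h with doxorubicin before readout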
Pyk2 oligo antag: blocks oligomerization of human Pyk2 in cells; z-score (the deposit names both 25 µM and 10 µM); 99,000 compounds, 0.83% hits; AID 1347419; Q293 cells, Pyk2 FERM NanoBiT luminescence; hits give low values;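 active = Z-score of -3 or lower, scaled per plate to the spread of control and sample wells; inactive = z-score above -3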;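 also: negative z-score means lost luminescence so less FERM oligomerization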
Numbers stand for hits; n = inactive; x = no result given.

SMILES | Mac1 fbg enh | CD11b adhes inh | Cav3 T inh | MRP reversal | MRP-1 activ | Pyk2 oligo antag
CC#CP(=O)(OCC)C(O)(c1ccccc1)C(F)(F)F (stereo unspecified) | n | n | n | n | n | n
Cn1nc(-c2ccc(OCC(=O)N3CCN(Cc4ccccc4)CC3)cc2)c2ccccc2c1=O | n | 71 | n | n | n | n
CC(C)Sc1nnc([C@@H](N)Cc2ccccc2)o1 | x | x | n | n | n | n
CN(C)c1ccc(N=Cc2c(O)n(CCC3=CCCCC3)c(=O)[nH]c2=O)cc1 | n | n | n | n | n | -3.4
CCC(=NCc1ccc2c(c1)OCO2)c1c(O)n(C2CCCCC2)c(=O)[nH]c1=O | n | n | -5.8 | n | n | n
NP(=O)(OCC(F)(F)F)Oc1ccccc1 (stereo unspecified) | x | x | n | x | x | n
CCC(=Nc1ccccc1NC(C)=O)c1c(O)n(C)c(=O)n(C)c1=O | n | n | n | x | n | n
CCOC(=O)c1c(C)n(COCCO)c2ccc(O)cc12 | n | n | n | n | n | n
C/C=C(\C)C(=O)OC1C(C)=C2C(C1OC(=O)CCCCC)C(C)(OC(C)=O)CC(OC(=O)CCC)C1(O)C2OC(=O)C1(C)O (stereo unspecified) | x | x | 4.3 | x | x | x
O=c1c(C=NCc2cccs2)c(O)n(C2CCCCC2)c(=O)n1C1CCCCC1 | n | n | -4.4 | n | n | n
CCOC(=O)c1c(C)n(Cc2ccc3c(c2)OCO3)c2ccc(O)cc12 | n | n | n | n | n | -3.3
CN1C(=O)C(=Cc2ccccc2Oc2ccc(Cl)c(F)c2)C(=O)N(C)C1=O | x | x | -4.8 | x | n | -4.5
CC(=O)N1N=C2C3CCN(CC3)C2C1c1ccccc1 (stereo unspecified) | n | n | -3.9 | x | n | n
c1ccc(C2CC3CC4(CCCC4)N2O3)cc1 (stereo unspecified) | n | n | n | n | n | n
CN1C(=O)C(=Cc2ccc(N3CCCCCC3)o2)C(=O)N(C)C1=S | x | x | -7.1 | x | n | n
CCOP(=S)(OCC)c1ccc(N(C)C)cc1 | n | n | n | n | n | n
CC1(C)CN2C(c3ccc(Cl)cc3)N2C1 (stereo unspecified) | n | n | n | n | n | n
COc1ccc(C2=NCC(=O)N(CC(=O)NCc3ccco3)c3sc4c(c32)CCCC4)cc1 | n | n | n | n | n | n
CCOP(=O)(C#CC(C)(C)C)C(O)(c1ccccc1)C(F)(F)F (stereo unspecified) | n | n | -5.6 | n | n | n
Cc1c(NC(=O)C(C)OC(=O)Cc2ccccc2)c(=O)n(-c2ccccc2)n1C (stereo unspecified) | n | n | n | x | n | n
C=CCn1c(O)c(C=Nc2ccc(N(CC)CC)cc2)c(=O)[nH]c1=O | n | n | n | n | n | n
Cc1cccc(C2=NCC(=O)N(CC(=O)NCc3ccco3)c3sc4c(c32)CCCC4)c1 | n | n | -3.9 | n | n | n
CC(C)NS(=O)(=O)c1ccc(OCC(=O)N2CCN(C)CC2)cc1 | n | n | n | n | n | x
Cc1ccccc1C1=NCC(=O)N(CC(=O)N2CCCCC2)c2sc(C)c(C)c21 | n | n | x | x | n | n
CC(=O)NC1CC2CCCC(C1)N2 (stereo unspecified) | n | n | n | n | n | n
SMILES | Mac1 fbg enh | CD11b adhes inh | Cav3 T inh | MRP reversal | MRP-1 activ | Pyk2 oligo antag
Cc1ccc(CN2C(=O)NC(=O)C3(Cc4c(nc5ccccn5c4=O)N4CCCCCC43)C2=O)cc1 (stereo unspecified) | n | n | n | n | 8.8 | n
Cc1ccc(O)c(CN2CCN(c3ccccc3)CC2)c1 | n | n | n | n | n | n
COC(=O)c1c(C)n(Cc2ccc3c(c2)OCO3)c2ccc(O)cc12 | n | n | n | n | n | -4
CCN(CC)c1ccc(N=Cc2c(O)n(CCC3=CCCCC3)c(=O)[nH]c2=O)cc1 | n | n | -5.6 | n | n | n
O=C(Nc1cccc(Cl)c1)c1c(O)c2c(n(Cc3ccccc3)c1=O)CCCC2 | x | x | x | x | 5.6 | x
COc1ccccc1-n1c(O)c(C=NCCN2CCNCC2)c(=O)[nH]c1=O | x | x | n | n | n | n
Cc1ccc(N2C(=O)NC(=O)C3(Cc4ccccc4N4CCN(c5ccccc5)CC43)C2=O)cc1 (stereo unspecified) | n | n | -6.8 | n | n | n
CC(C)Oc1cc(-n2c(=S)[nH]c3ccccc3c2=O)c(Cl)cc1Cl | x | x | n | x | n | n
Cc1cc(C)nc(/N=C(\N)c2c(O)[nH]c(=O)[nH]c2=O)n1 | n | n | n | x | n | n
CC(C)C(=O)c1cn(Cc2ccc(C#N)cc2)c2ccccc12 | x | x | -5.6 | n | n | n
CN1CCN(C(=O)COc2ccc(-c3nc4ccccc4s3)cc2)CC1 | n | 93 | n | n | n | n
O=C1NC(=O)C2(Cc3ccccc3N3CCCC32)C(=O)N1c1cccc(Cl)c1 (stereo unspecified) | n | n | n | n | n | n
CCOC(=O)c1c(C)n(Cc2ccco2)c2ccc(O)cc12 | n | n | n | n | n | n
O=C(c1ccco1)c1cn(Cc2ccccc2)c2ccccc12 | n | n | n | n | n | n
CCC(=NCCO)c1c(O)n(C2CCCCC2)c(=O)[nH]c1=O | n | n | n | x | n | n
N#Cc1ccccc1Cn1cc(C(=O)c2ccco2)c2ccccc21 | n | n | -6.1 | n | n | n
O=[N+]([O-])/C=C1\NCCN1Cc1ccc(Cl)nc1 | x | x | x | x | n | x
O=C(c1ccco1)c1cn(Cc2ccccc2Cl)c2ccccc12 | n | n | -6 | n | n | n
